From PubChem BioAssay
Pf apPOL block = Pf-apPOL DNA polymerase inhibition; Recombinant Pf-apPOL, molecular beacon fluorescence, 1.5 h; 0.25% of 210,000 active; inhibition, % at 10 µM
mHTT-CaM PPI inh = disrupts binding of mutant huntingtin to calmodulin | P42858 | AlphaScreen His-mHTT/GST-CaM binding, luminescence | inhibition, % at 15 µM | 3.6% of 190,000 active | AID 1671202
Target sequence (P42858 whole entry, looked up, change not shown): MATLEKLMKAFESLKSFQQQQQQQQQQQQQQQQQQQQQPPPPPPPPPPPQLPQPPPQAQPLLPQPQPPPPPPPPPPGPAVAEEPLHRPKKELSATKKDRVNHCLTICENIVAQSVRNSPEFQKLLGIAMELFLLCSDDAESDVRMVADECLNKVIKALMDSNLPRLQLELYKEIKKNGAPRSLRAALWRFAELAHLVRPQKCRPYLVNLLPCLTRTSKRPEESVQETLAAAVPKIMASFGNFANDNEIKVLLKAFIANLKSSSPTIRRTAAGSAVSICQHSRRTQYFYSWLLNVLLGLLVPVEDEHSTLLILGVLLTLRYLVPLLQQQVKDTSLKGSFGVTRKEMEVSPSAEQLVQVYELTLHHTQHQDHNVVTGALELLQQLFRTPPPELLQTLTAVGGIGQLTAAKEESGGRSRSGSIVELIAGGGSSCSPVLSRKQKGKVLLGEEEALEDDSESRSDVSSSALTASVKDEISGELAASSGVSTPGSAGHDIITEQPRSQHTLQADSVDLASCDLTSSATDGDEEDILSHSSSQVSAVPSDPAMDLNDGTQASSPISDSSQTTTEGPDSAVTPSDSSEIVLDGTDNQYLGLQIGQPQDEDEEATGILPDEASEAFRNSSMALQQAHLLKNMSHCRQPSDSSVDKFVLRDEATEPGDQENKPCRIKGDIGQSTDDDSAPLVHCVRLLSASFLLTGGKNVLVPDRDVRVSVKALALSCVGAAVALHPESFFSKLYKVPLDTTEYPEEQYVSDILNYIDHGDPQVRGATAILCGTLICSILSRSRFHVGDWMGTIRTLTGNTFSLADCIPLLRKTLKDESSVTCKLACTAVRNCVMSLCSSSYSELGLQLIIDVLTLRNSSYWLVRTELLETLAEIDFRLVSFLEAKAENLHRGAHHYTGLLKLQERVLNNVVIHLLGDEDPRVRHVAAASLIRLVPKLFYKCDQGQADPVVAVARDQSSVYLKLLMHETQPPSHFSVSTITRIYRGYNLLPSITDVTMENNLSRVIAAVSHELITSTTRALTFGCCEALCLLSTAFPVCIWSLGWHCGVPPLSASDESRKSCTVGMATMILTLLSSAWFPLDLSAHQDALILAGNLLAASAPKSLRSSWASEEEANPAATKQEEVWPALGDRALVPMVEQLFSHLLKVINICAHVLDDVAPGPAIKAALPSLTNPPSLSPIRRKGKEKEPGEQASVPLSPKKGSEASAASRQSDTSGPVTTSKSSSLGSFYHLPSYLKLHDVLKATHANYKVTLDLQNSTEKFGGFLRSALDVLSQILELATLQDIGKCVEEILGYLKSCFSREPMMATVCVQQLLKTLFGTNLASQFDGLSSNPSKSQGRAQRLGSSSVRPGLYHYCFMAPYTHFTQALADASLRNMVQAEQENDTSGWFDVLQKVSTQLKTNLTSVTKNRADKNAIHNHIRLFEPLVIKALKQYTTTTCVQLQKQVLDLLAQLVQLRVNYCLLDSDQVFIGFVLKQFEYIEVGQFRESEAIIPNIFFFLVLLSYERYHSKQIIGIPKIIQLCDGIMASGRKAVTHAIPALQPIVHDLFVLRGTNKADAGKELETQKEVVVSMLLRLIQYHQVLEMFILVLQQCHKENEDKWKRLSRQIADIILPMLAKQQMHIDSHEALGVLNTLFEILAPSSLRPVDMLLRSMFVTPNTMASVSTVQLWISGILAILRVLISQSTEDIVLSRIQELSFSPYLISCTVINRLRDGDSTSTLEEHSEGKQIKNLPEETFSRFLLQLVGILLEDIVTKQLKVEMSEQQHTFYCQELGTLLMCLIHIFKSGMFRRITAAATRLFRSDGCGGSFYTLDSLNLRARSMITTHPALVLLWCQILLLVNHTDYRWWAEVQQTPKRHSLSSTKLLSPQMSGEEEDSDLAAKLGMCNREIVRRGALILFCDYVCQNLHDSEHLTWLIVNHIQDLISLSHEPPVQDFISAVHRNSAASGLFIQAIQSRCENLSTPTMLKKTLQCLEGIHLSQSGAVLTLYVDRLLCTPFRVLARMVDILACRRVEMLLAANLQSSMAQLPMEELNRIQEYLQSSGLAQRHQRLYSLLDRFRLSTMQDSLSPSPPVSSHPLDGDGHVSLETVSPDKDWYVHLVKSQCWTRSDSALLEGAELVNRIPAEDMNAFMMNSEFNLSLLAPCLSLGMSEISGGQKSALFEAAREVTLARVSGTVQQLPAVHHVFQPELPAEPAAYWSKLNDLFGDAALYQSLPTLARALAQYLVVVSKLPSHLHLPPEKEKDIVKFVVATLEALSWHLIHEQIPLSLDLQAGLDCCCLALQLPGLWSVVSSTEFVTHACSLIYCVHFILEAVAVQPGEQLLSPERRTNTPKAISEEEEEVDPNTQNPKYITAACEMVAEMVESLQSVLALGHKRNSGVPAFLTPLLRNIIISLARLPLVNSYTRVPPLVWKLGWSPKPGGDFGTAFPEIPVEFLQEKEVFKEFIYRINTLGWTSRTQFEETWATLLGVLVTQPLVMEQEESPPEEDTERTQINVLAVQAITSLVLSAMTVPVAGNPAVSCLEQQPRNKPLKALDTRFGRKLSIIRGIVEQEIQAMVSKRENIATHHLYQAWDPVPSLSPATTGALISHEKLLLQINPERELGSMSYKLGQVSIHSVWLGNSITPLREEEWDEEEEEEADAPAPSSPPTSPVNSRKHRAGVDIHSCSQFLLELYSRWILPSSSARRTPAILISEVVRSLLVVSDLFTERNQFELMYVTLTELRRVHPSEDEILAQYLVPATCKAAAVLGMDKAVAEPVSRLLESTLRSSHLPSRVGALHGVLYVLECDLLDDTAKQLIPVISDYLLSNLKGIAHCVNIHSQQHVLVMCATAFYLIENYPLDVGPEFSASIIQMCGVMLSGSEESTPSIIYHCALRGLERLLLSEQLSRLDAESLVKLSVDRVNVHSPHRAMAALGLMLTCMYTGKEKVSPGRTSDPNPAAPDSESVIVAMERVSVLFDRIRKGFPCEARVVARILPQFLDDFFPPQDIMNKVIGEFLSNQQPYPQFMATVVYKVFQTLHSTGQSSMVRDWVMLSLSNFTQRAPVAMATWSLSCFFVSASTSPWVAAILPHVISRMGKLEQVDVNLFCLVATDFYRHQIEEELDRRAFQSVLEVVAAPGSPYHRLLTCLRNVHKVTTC
A number is an active result; - = inactive; . = no result given; + = active, no number. The sample as a whole holds a higher share of hits than the screen did. No stated cut-off is given here; in the data, active means inhibition above about 50%; inactive means the rest.

SMILES	Pf apPOL block	mHTT-CaM PPI inh
Cc1nc2c(C(=O)NCC3CCCO3)cnn2c(C)c1Cc1cccc(Cl)c1 (stereo unspecified)	-	-
Cc1ccc(C)c(NCN2C(=O)C3CC=CCC3C2=O)c1 (stereo unspecified)	-	-
C#CCSc1nc2sc3c(c2c(=O)[nH]1)CCCC3	-	-
O=C(Nc1ccc(N2CCCC2)cc1)c1cc(Br)ccc1Cl	-	86
Cn1nc(C(=O)NCc2ccc(Cl)cc2)c2c1CCN(C(=O)c1ccco1)C2	-	-
CCC(=O)NCc1nc2c(n1CC)CN(S(=O)(=O)c1cccc(Cl)c1)CC2	-	-
COc1cc(C(CCN2CCCC(C)C2)c2c(OC)cc(OC)c3c(-c4ccccc4)cc(=O)oc23)cc(OC)c1OC (stereo unspecified)	-	87.2
Cc1ccccc1-n1nc2c(c1NC(=O)C1CCCCC1)CSC2	-	52
CNC(=O)c1cc(Nc2nnc(-c3ccc(O)cc3)c3ccccc23)ccc1OC	-	-
NC1=NNC(c2ccccc2)=CS1	-	53.4
CC1(C)CC(=O)C2=C(C1)N=C1c3ccccc3C(=O)C1C2c1ccc2c(c1)OCO2 (stereo unspecified)	-	-
Cc1cc(C)c(-n2nnnc2SCC(=O)N2CCCCC2)c(C)c1	-	-
CN(C)Cc1cc(Cl)ccc1O	-	-
Cc1cc2c(cc1C)NC(c1ccc(F)cc1)C1=C(CC(C)(C)CC1=O)N2 (stereo unspecified)	-	-
COCCNC(=O)c1cnn2c(C)c(Cc3cccc(Br)c3)c(C)nc12	-	63
CNc1nc(Nc2ccc(OC)cc2)nc2ccccc12	-	-
Cc1nc2c(C(=O)NCC3CCCO3)cnn2c(C)c1Cc1cccc(Br)c1 (stereo unspecified)	-	96
O=C(CSc1nnc(-c2ccc(Cl)cc2Cl)o1)N1CCCc2ccccc21	-	-
COc1cc(-c2c(C#N)c(N)n3c(nc4ccccc43)c2C#N)ccc1OCC#N	-	69.0
COc1ccc(C=C2Oc3c(ccc(OC)c3C)C2=O)cc1OC	-	-
O=C(NCc1cc(F)cc(F)c1)C1CCc2nc(N3CCCCC3)ncc2C1 (stereo unspecified)	-	-
Cc1ccc(-c2csc(Nc3ccccc3)n2)cc1	-	61
N#CC1=C(S)N[C@H](c2cccnc2)[C@@](C#N)(C(N)=S)[C@H]1c1cccnc1	.	-
O=[N+]([O-])c1ccc(NS(=O)(=O)N2CCCCC2)cc1	-	-
COc1ccc(C(C#N)N2N=C(c3ccccc3)CC2c2ccccc2)cc1OC (stereo unspecified)	-	79.0
SMILES	Pf apPOL block	mHTT-CaM PPI inh
Cn1c(C(=O)N2CCC(N3CCCCC3)CC2)cc2c1CCN(Cc1ccccc1)C2	-	-
COc1cccc(-c2cc3n(n2)CCCN(S(=O)(=O)c2ccc(NC(C)=O)cc2)C3)c1	-	-
O=C(CNC(=O)c1ccc(=O)[nH]c1)NCc1cccnc1	-	-
CCOc1ccc(S(=O)(=O)N(C(=O)c2ccncc2)c2ccc3oc4c(c3c2)CCCC4)cc1	-	-
COc1ccc(NC(=O)CSc2nc3nc(C)c(Cc4ccccc4C)c(C)n3n2)cc1OC	-	55.0
O=c1ccc(-c2noc(CCc3ccccc3)n2)c[nH]1	-	-
Cc1ccc(-n2nc(C)c3sc(N4CCCN(C(=O)C5CCCC5)CC4)nc32)cc1	-	-
O=S(=O)(Nc1nccs1)c1ccc(N=Cc2cc(Br)ccc2O)cc1	-	88
COc1ccc(-c2nc3cccnc3n2C2CCN(C(=O)NC(C)C)C2)cc1 (stereo unspecified)	-	-
CC(C)CCn1c(=O)[nH]c2cncnc21	-	-
O=C1C2=C(Nc3ccccc3SC2c2ccccc2)c2ccccc21 (stereo unspecified)	.	73
C[C@H](c1ccccc1)N1C[C@@H](COCc2ccccc2)Oc2cc(N3CC[C@@H](O)C3)ccc2S1(=O)=O	-	-
CCOc1ccc(-c2c(C#N)c(N)nc(SCC(=O)c3ccc(OC)cc3)c2C#N)cc1	-	-
Cc1ccc(N2C(=O)NC3CC2(C)Oc2ccc(Br)cc23)cc1Cl (stereo unspecified)	-	55
O=C(OCc1cc(-c2ccc3c(c2)OCCO3)on1)c1cc(-c2ccco2)n[nH]1	67	69
Cc1cccc(OCCn2c(N)nc3ccccc32)c1	-	-
COc1ccc(/C=C2/SC(N3CCC(C)CC3)=NC2=O)c(OC)c1	-	58.0
Cc1ccccc1/C=C1\N=C(c2ccc(C)c([N+](=O)[O-])c2)OC1=O	-	55
COc1ccc(-c2nc3n(n2)C(=O)CC(c2ccc(C)cc2)S3)cc1 (stereo unspecified)	-	-
COc1ccc(N2COc3ccc4c(c3C2)OC(=Cc2ccc(OC)c(OC)c2OC)C4=O)cc1	-	81
O=C(NC(NCCc1ccccc1)C(Cl)(Cl)Cl)c1ccco1 (stereo unspecified)	-	-
O=[N+]([O-])c1cc([N+](=O)[O-])c2cccnc2c1Nc1ccccc1	-	-
CC(=O)N1N=C(c2ccccc2)CC1c1ccccc1[N+](=O)[O-] (stereo unspecified)	-	-
N=C1S/C(=C\c2ccc(-c3ccc(F)c(Cl)c3)o2)C(=O)N1c1nccs1	-	-
Cc1ccccc1OCC(=O)O	-	-
SMILES	Pf apPOL block	mHTT-CaM PPI inh
Cn1cc(-c2nc(C(=O)NCc3ccccc3)cs2)c2cccnc21	-	-
COc1ccc(NCC(=O)N2c3ccccc3Sc3ccccc32)cc1	-	59.9
Cc1cc(F)ccc1NC(=O)c1nnn(-c2ccc(F)cc2)c1-c1cccnc1	-	-
NC1CCCc2c1[nH]c1ccc([N+](=O)[O-])cc21 (stereo unspecified)	-	-
CCC(=O)NC(c1ccccc1OC)c1cc([N+](=O)[O-])c2cccnc2c1O (stereo unspecified)	-	100
COc1cccc(/C=C2\SC(=O)N(c3ccccc3)C2=O)c1O	-	-
COc1cc(C=C2Oc3c(ccc4c3CN(Cc3ccccn3)CO4)C2=O)cc(OC)c1OC	-	100
Cc1nc(C)c(C(=O)NNC(=O)c2ccc(Cl)cc2)s1	-	.
CCOc1ccccc1C(=O)NC1CCN(C(=O)c2cn[nH]c2-c2ccc(F)cc2)CC1	-	-
COc1ccc(NC(=O)c2ccc(OC)c(Br)c2)cc1Cl	-	-
COc1cccc(-c2nc(=S)c3c([nH]2)Oc2c(cccc2OC)C3)c1O	-	53
Cc1nn(C(=O)Cc2ccccc2)c(C)c1Sc1ccccc1[N+](=O)[O-]	-	-
COc1ccc(Br)c(/C=C/c2ccc3cccc(O)c3n2)c1	-	65.0
CC(C)n1cc2cc(C(=O)NCc3ccc(Cl)cc3)sc2c1	-	73
CCn1c(=O)c(-c2nc(-c3cccc(Br)c3)no2)c(O)c2ccccc21	-	-
COCC1=NC(Sc2c(-c3ccccc3)c3ccccc3[nH]c2=O)=NC(=O)C1	-	-
CC(Nc1nc(F)cc(=O)[nH]1)C(=O)O (stereo unspecified)	.	-
Cn1c(C2CCN(S(=O)(=O)c3ccc(F)c(Cl)c3)C2)nc2cccnc21 (stereo unspecified)	-	-
CC(C)CCN1CCCC(c2nc(-c3cnccn3)n[nH]2)C1 (stereo unspecified)	-	-
Cc1ccccc1-n1nc2c(c1NC(=O)c1ccc([N+](=O)[O-])cc1)CSC2	-	84
N#Cc1c(NC(=O)/C=C/C(=O)O)sc2c1CCC2	.	-
Cc1cc(NC(=O)C2CCN(C(=O)NCc3cccs3)CC2)no1	-	-
N=C1S/C(=C\c2ccc(-c3ccc(F)cc3F)o2)C(=O)N1c1nccs1	-	-
